About 320 (3.2%) of roughly 10,000 compounds were called active. The sample holds actives, similar compounds and a random draw of the others, so the mix is not that of the screen. Cut-off read from the data, not from the text of the source: active = CPE inhibition mostly above about 9.1% (no sharp cut-off); inactive = mostly below about 7.2%.
Assay: Dengue virus cytopathic effect inhibitors, cell-based, CPE readout, HTS (AID 540333)
Details: Dengue virus CPE inhibition in host cells, at 20 µM; stronger effect = higher value

Row | SMILES | CPE inhibition
1 | Cc1ccc(NC(=O)CSc2ccccc2NC(=O)c2ccccc2Cl)cc1Cl | 9.34% (inactive)
2 | CC(C)(C)NC(=O)COC(=O)c1ccccc1Nc1ccc(SC(F)F)cc1 | 16.6% (active)
3 | CCOc1ccccc1NC(=O)C(OC(=O)c1ccccc1NS(=O)(=O)c1cccs1)c1ccccc1 (stereo not drawn) | 1.08% (inactive)
4 | COc1ccccc1NS(=O)(=O)c1cccc(C(=O)N/N=C/c2ccc3c(c2)OCCO3)c1 | inactive
5 | COC(=O)c1c(NC(=O)CN2CCC3(O)CCCCC3C2c2cc(OC)ccc2OC)sc(C)c1C (stereo not drawn) | 11.8% (active)
6 | S=c1[nH]nc(COc2ccccc2)n1/N=C/c1cccs1 | inactive
7 | CCOC(=O)C1=C(C)NC(=O)C1CC(=O)O (stereo not drawn) | inactive
8 | COC(=O)c1ccc(CSc2nnc(CS(=O)Cc3ccc(Br)cc3)n2-c2ccccc2)cc1 (stereo not drawn) | 9.53% (inactive)
9 | COC(=O)C1=NN[C@H](C(=O)OC(C)(C)C)[C@H]1c1ccccc1 | inactive
10 | O=C(COc1ccccc1[N+](=O)[O-])N/N=C/c1cccs1 | inactive
11 | COc1ccc(CCNC(=O)COc2ccc(S(=O)(=O)NC3CCCCC3)cc2Cl)cc1OC | 2.27% (inactive)
12 | COc1cc(OC)cc(-c2c(C#Cc3ccsc3)c3cc(-c4cccc5[nH]ccc45)ccc3n2C)c1 | 6.79% (inactive)
13 | Clc1ccc2nc(-c3ccncc3)cc(-c3ccccc3)c2c1 | 2.25% (inactive)
14 | CC(=O)N1N=C(c2ccccc2)CC1c1cn(Cc2ccccc2)c2ccccc12 (stereo not drawn) | 6.58% (inactive)
15 | O=C(CON=C1c2ccccc2-c2ccccc21)NC12CC3CC(CC(C3)C1)C2 | 6.95% (inactive)
16 | COc1cc(NC(=O)CN2CCC(C)CC2)c(C)cc1[N+](=O)[O-] | inactive
17 | COc1ccccc1CNC(=O)C(NS(=O)(=O)c1ccc2c(c1)OCCO2)C(C)C (stereo not drawn) | inactive
18 | CC(=O)Nc1ccc(S(=O)(=O)NCCSCc2cccc(Cl)c2)cc1 | 1.06% (inactive)
19 | CCN1CCCC1CN(Cc1cc2ccc(C)cc2[nH]c1=O)C(=S)Nc1ccccc1OC (stereo not drawn) | inactive
20 | COC(=O)C1(CC2CC(c3ccncc3)=NO2)CCN(C(=O)OC(C)(C)C)CC1 (stereo not drawn) | inactive
21 | Cn1c2ccccc2c(=O)c2c(=O)n(C3CCCCC3)c(-c3ccco3)nc21 | 10.4% (inactive)
22 | COc1ccccc1NC(c1cccnc1)c1ccc2cccnc2c1O (stereo not drawn) | 0.795% (inactive)
23 | O=C1S/C(=C/c2ccccc2)C(=O)N1CC(O)Cn1c2ccccc2c2ccccc21 (stereo not drawn) | 16.2% (active)
24 | O=C(CN1C(=O)/C(=C\C=C\c2ccccc2)SC1=S)Nc1ccc(F)cc1 | 1.02% (inactive)

Row | SMILES | CPE inhibition
25 | CCN1C(=O)[C@@H]2[C@@H](c3ccc(-c4ccc(Cl)c(Cl)c4)cc3)N3CCC[C@@]3(C(=O)OC)[C@@H]2C1=O | 3.61% (inactive)
26 | COc1ccc([C@H]2CC(=O)C=C(/C=C/c3ccccc3)C2)cc1OC | 0.185% (inactive)
27 | COC(=O)N(NC(=O)C(O)(c1ccccc1)c1ccccc1)c1ccc(C)cc1 | 61.4% (active)
28 | O=C(CNc1cccc(C(F)(F)F)c1)N/N=C/c1cccc(Br)c1 | 9% (active)
29 | CNc1nc(Nc2ccc(C)c(Cl)c2)nc(N)c1[N+](=O)[O-] | 9.08% (active)
30 | O=C1[C@H]2[C@@H](c3ccc(Cl)cc3)N3C(=O)N(c4cccc(Cl)c4)C(=O)[C@@]3(Cc3ccccc3)[C@H]2C(=O)N1C1CCCCC1 | 15.5% (active)
31 | COc1cccc(-c2ncc3ccccc3c2COC(=O)c2ccc(C(C)(C)C)cc2)c1 | 15.2% (active)
32 | O=C(c1ccc(COc2ccc(Cl)cc2)o1)N1N=C(C(F)F)CC1(O)C(F)F (stereo not drawn) | 3% (inactive)
33 | CCn1cc(CNC(=O)c2cccc([N+](=O)[O-])c2)c(C)n1 | 0.4% (inactive)
34 | O=C(COC(=O)CNS(=O)(=O)c1ccc2ccccc2c1)Nc1ccccc1Sc1ccccc1 | inactive
35 | CC(C)C[C@@]12C(=O)N(c3cccc(F)c3)C(=O)N1[C@H](c1ccc(Br)cc1)[C@@H]1C(=O)N(C(C)(C)C)C(=O)[C@@H]12 | 52.3% (active)
36 | COC(=O)C1=C(NC(=O)COc2ccc3ccccc3c2)CCS1 | 1.12% (inactive)
37 | O=C(NC(=S)Nc1nc2c(s1)CCCC2)c1ccc(C(=O)c2ccccc2)cc1 | 11.3% (active)
38 | C=C(C)C1CC=C(C)/C(=N/NC(=O)c2cccc([N+](=O)[O-])c2)C1 (stereo not drawn) | inactive
39 | Cn1c(SCC(=O)N2c3ccccc3CCc3ccccc32)nnc1-c1cc2ccccc2cc1O | 11.1% (active)
40 | O=C1[C@@H]2[C@@H]3C[C@@H]([C@H]4ON=C(c5ccc(Cl)cc5)[C@@H]34)[C@@H]2C(=O)N1c1ccc2c(c1)OCO2 | inactive
41 | COC(=O)Cc1ccc(NC(=S)N2CCN(c3cccc(O)c3)CC2)cc1 | 0.105% (inactive)
42 | CCOC(=O)C1=C(O)/C(=C/c2ccc(OCC(=O)O)c(OCC)c2)SC1=Nc1ccc(OC)cc1 | 0.63% (inactive)
43 | CCOc1ccc(NCc2nnc(SCc3ccc(Cl)cc3)n2-c2ccccc2)cc1 | 15.5% (active)
44 | COC(C(=O)Nc1ccc(S(=O)(=O)Nc2cccc3ccccc23)cc1)c1ccccc1 (stereo not drawn) | 5.08% (inactive)
45 | O=[N+]([O-])c1ccc2nc(-c3ccccc3)cc(-c3ccccc3)c2c1 | 1.14% (inactive)
46 | COc1cc(C(=O)Nc2nc(-c3cc(C)ccc3C)c(C)s2)ccc1OCC(=O)Nc1ccc(F)cc1 | 14.4% (active)
47 | Cc1cc(C(=O)N2CCN(c3ccc([N+](=O)[O-])cc3)CC2)no1 | inactive
48 | CCn1c(SCC(=O)N/N=C/c2c[nH]c3ccccc23)nnc1-c1ccc(C(C)(C)C)cc1 | 14.2% (active)

Row | SMILES | CPE inhibition
49 | O=C1CN(C(=O)CSc2nnc(Nc3ccccc3)s2)c2ccccc2N1 | inactive
50 | O=C(CCCC(=O)N1CCN(c2ccc([N+](=O)[O-])cc2)CC1)c1ccccc1 | 0.355% (inactive)
51 | Cc1ccc(NC(=O)C(OC(=O)c2ccc(F)cc2)c2ccccc2)cc1Cl (stereo not drawn) | 1.61% (inactive)
52 | O=C1c2ccccc2S(=O)(=O)c2cc(C(=O)N3CCN(c4ncccn4)CC3)ccc21 | 0.735% (inactive)
53 | Cc1ccccc1-c1ccc(C(=O)NCc2ccccc2)o1 | inactive
54 | COc1ccc([C@@H]2[C@@H]3C(=O)N(C(C)(C)C)C(=O)[C@@H]3[C@]3(Cc4ccccc4)C(=O)N(c4ccc(OC)cc4)C(=O)N23)cc1 | 0.525% (inactive)
55 | CCCNC(=S)N1CCN(C(c2ccccc2)c2ccccc2)CC1 | 9.31% (inactive)
56 | O=C(C[n+]1cc(-c2ccc(Cl)cc2)n2c1CCC2)N1c2ccccc2Sc2ccccc21 | 2.13% (inactive)
57 | COC(=O)c1ccccc1NC(=S)N(Cc1ccc2c(c1)OCO2)Cc1cc2ccc(C)cc2[nH]c1=O | 33% (active)
58 | CC(C)CNC(=S)N1CCN(C(c2ccccc2)c2ccccc2)CC1 | 27.6% (active)
59 | Cc1ccc(-n2c(SCC(=O)NCCN3C(=O)CSC3=O)nnc2-c2cccc(C)c2)cc1 | 0.355% (inactive)
60 | CCCCn1c(-c2ccco2)n[nH]c1=S | 1.02% (inactive)
61 | O=C1c2cccc3c(N4CCOCC4)c([N+](=O)[O-])cc(c23)C(=O)N1c1cccc2ccccc12 | inactive
62 | CN(CC(=O)Nc1ccc(S(=O)(=O)N2CCCC2)cc1)Cc1cccc(Cl)c1Cl | 9% (active)
63 | O=C(Nc1ccc(F)cc1)c1ccccc1Oc1ccc(C(F)(F)F)cc1[N+](=O)[O-] | 9.71% (inactive)
64 | COCCNC(=O)c1onc(CSc2ccc(F)c(F)c2)c1C(=O)NCCOC | inactive
65 | Cc1ccc(NCc2nc3ccccc3n2CCOc2ccccc2)cc1 | 14.9% (active)
66 | COc1ccc(NCc2nnc(SCC(=O)Nc3nc(-c4ccccc4)cs3)n2-c2ccccc2)cc1 | inactive
67 | Nc1nonc1C(=O)NCCNS(=O)(=O)c1ccc(F)cc1 | inactive
68 | COc1ccccc1-n1cc(-c2ccc(Cl)cc2)[nH]c1=O | 0.275% (inactive)
69 | O=C(NC(=S)N1CCN(c2ccc(F)cc2)CC1)C12CC3CC(CC(C3)C1)C2 | 0.245% (inactive)
70 | CC(C)(C)c1ccc(OCC(=O)N/N=C/c2ccc(N3CCOCC3)cc2)cc1 | 1.86% (inactive)
71 | Cc1cc(C)c(COc2ccc(/C=N/n3c(C)n[nH]c3=S)cc2)c(C)c1 | 5.91% (inactive)
72 | Cc1ccc(-n2nnnc2SC(C(=O)c2c[nH]c3ccccc23)c2ccccc2)cc1 (stereo not drawn) | inactive

Row | SMILES | CPE inhibition
73 | CC(=O)Nc1ccc(S(=O)(=O)NCC(=O)OCC(=O)NC(=O)C2CCCCC2)cc1 | 0.165% (inactive)
74 | Cc1ccc(-c2nc3ccccc3c(=O)n2NC(=O)COc2ccccc2)cc1 | 0.37% (inactive)
75 | Cc1ccc([N+](=O)[O-])cc1S(=O)(=O)N(C(=O)c1ccncc1)c1ccc2oc3c(c2c1)CCCC3 | 21.1% (active)
76 | O=C(COc1ccc(Br)cc1Cl)NC1CCCCC1 | 0.99% (inactive)
77 | CCNC(=S)Nc1cc(Cl)ccc1Oc1ccccc1 | 1.55% (inactive)
78 | C=CCc1ccc(OCCOc2cccc3cccnc23)c(OC)c1 | 1.16% (inactive)
79 | Cc1nn(-c2ccccc2)c(Cl)c1/C=N/NC(=O)c1cccnc1 | 4.37% (inactive)
80 | CCC[C@@H](NS(=O)(=O)c1ccc(C)cc1)C(=O)Oc1ccc2c3c(c(=O)oc2c1)CCC3 | inactive
81 | COc1cc(/C=C2/C(=O)NN(c3cccc(F)c3)C2=O)ccc1OC(=O)c1ccco1 | 3.78% (inactive)
82 | CN(c1cccc(NC(=O)CN(c2cccc(Cl)c2)S(=O)(=O)c2ccc(Cl)cc2)c1)S(C)(=O)=O | 11.8% (active)
83 | CC(NS(=O)(=O)c1ccc2c(c1)OCCCO2)C(=O)O (stereo not drawn) | 0.55% (inactive)
84 | c1ccc2c(c1)CCN(c1nc(CN3CCOCC3)nc3sc4c(c13)CCCC4)C2 | 7.32% (inactive)
85 | CC(C)(C)N1C(=O)[C@H]2[C@@H](c3ccc(Br)cc3)N3C(=O)N(c4cccc(Cl)c4)C(=O)[C@@]3(Cc3ccccc3)[C@H]2C1=O | 31.9% (active)
86 | COc1ccc(N(C(=O)C2COc3ccccc3O2)C(C(=O)NC2CCCCC2)c2ccccc2)cc1OC (stereo not drawn) | 4.27% (inactive)
87 | COC(=O)N(NC(=O)C(O)(c1ccccc1)c1ccccc1)c1ccccc1 | 1.2% (inactive)
88 | CC1(C)C=C(c2ccc(C=O)s2)CC(C)(C)N1C=O | 0.13% (inactive)
89 | CC(Sc1nc(-c2ccccc2)cc(C(F)(F)F)n1)C(=O)Nc1ccc2c(c1)OCO2 (stereo not drawn) | 3% (inactive)
90 | Cc1ccc(C(C(=O)NC2CCCCC2)N(C(=O)Cc2c[nH]c3ccccc23)c2ccccc2C)o1 (stereo not drawn) | 3.84% (inactive)
91 | COC(=O)c1cc(CNC(=O)c2ccc(O)c(Cl)c2)ccc1OC | 0.01% (inactive)
92 | O=S(=O)(NC1CCCCC1Sc1ncccn1)c1ccccc1 (stereo not drawn) | inactive
93 | CC(Sc1nnc(NCc2ccccc2)s1)C(=O)Nc1ccc2c(c1)C(=O)c1ccccc1C2=O (stereo not drawn) | 4.04% (inactive)

Reference: PubChem BioAssay AID540333 (Southern Research Specialized Biocontainment Screening …, 2011)
